# High-throughput results (PubChem BioAssay)
# Most compounds without a hit are left out; they make up all but 11% or so of the library.
# HPGD block: HPGD (human) dehydrogenase inhibition; Potency, µM, inactives show at the highest dose activity change, negative = inhibition, hits mostly inhibitors; AID 894; purified HPGD, NADH fluorescence kinetic, PGE2 substrate; P15428; actives 4.3% (n = 150,000); active = well fitted inhibition curve with a large enough effect, not every such curve was filed as active; inconclusive = small, poorly fitted or top-dose-only effect, or another doubt; inactive = no such curve, though single readings can be large or run the other way; also: potency is read from the fitted curve at half-maximal effect; % is scaled to controls: 0 for no effect and ±100 for the full control effect
# Target sequence (P15428 whole entry, looked up): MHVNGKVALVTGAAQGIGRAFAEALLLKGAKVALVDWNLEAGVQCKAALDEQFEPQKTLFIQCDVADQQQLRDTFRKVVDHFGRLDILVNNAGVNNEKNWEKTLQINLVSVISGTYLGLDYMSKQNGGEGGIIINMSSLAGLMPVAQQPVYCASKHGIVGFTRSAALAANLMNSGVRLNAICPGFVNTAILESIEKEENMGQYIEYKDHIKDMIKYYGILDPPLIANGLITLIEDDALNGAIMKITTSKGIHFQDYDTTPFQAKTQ
#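 20 nM HPGD preincubated 15 min at room temperature with compound in 50 mM Tris-HCl pH 8, 0.01% Tween 20. Started with 1 mM NAD+ and 30 uM prostaglandin E2; NADH fluorescence (360/450 nm) read 5 times over 30-s intervals, last minus first.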
# ALDH1A1 block: ALDH1A1 (human) enzyme inhibition; P00352; Purified ALDH1A1, NADH fluorescence, propionaldehyde substrate; Potency, µM (top dose mostly 75.3 µM), for the others: at the highest dose activity, negative = inhibition, hits mostly inhibitors; actives 7.3% (n = 220,000); AID 1030; active = well fitted inhibition curve with a large enough effect, not every such curve was filed as active; inconclusive = small, poorly fitted or top-dose-only effect, or another doubt; inactive = no such curve, though single readings can be large or run the other way;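 also: potency is read from the fitted curve at half-maximal effect; plate controls were no enzyme wells and a reference inhibitor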
# Target sequence (P00352 whole entry, looked up): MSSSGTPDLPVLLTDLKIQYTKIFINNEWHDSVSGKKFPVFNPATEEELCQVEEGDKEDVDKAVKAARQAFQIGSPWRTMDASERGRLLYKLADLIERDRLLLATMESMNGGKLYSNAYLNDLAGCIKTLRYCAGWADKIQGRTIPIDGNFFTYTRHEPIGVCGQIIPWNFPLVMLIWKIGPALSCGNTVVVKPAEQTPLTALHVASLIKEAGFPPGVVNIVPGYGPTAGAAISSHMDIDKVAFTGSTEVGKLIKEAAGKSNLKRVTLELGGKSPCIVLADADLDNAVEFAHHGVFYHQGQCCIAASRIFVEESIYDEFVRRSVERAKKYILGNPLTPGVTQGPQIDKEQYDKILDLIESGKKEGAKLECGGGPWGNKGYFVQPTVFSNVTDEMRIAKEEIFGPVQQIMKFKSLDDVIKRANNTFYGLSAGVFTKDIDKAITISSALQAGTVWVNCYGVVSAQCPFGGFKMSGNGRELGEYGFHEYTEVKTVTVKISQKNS
# GoLoco inh red: RGS12 GoLoco-Gai1 interaction inhibition; Potency, µM (top dose mostly 61.6 µM), for inactives: at the top dose activity, negative = inhibition, hits mostly inhibitors; P63096; Gai1:RGS12 GoLoco peptide FP, rhodamine, 10 min; actives 0.44% (n = 230,000); AID 880; active = well fitted inhibition curve with a large enough effect, not every such curve was filed as active; inactive = no such curve, though single readings can be large or run the other way; also: potency is read from the fitted curve at half-maximal effect; % is scaled to controls: 0 for no effect and ±100 for the full control effect; nearly all actives have a fitted effect of over 30% in size
# HTT cytoprotect: cytoprotection in Huntington HTT-Q103 PC12 cell model; PC12 HTT-Q103 induced, cytoprotection, ATP luminescence, 40 h; Potency, µM (highest dose often 56.4 µM), for the others: cytoprotection (ATP increase), most hits filed as activators; actives 0.14% (n = 230,000); AID 1471; also: potency is read from the fitted curve at half-maximal effect; % of control where 0% means no effect; nearly all actives have a fitted effect of over 45% in size
#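 Readout: ATPlite luminescence (ATP level). Model: stable PC12, inducible Htt exon1 Q103-GFP. Inducer: tebufenozide, 100 nM final. Compounds: dose series. No G418 in medium.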
# HttQ103 aggreg: mutant huntingtin aggregation inhibition; PC12 HttQ103-GFP aggregates, Acumen cytometry, 40 h; actives 1.1% (n = 220,000); Potency, µM (doses to about 46.1 µM), without a hit: at the highest dose activity change, negative = inhibition, actives largely listed as inhibitors; AID 1688; also: potency is read from the fitted curve at half-maximal effect; % is scaled to controls: 0 for no effect and ±100 for the full control effect; nearly all actives have a fitted effect of over 60% in size
#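 PC12/HTTQ103-GFP, ecdysone-inducible; teb 100 nM; cpd qHTS titration; GFP aggregates read on laser cytometer, Ex 488/Em 500-530 nm.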
# PNC inhibitor: blocks assembly of the perinucleolar compartment; PC3M PTB-GFP, PNC prevalence imaging, 16 h; hits give low values; activity change (PNC), negative = inhibition, % at 10 µM; actives 3.1% (n = 140,000); AID 2417;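 active = readout at or below -70, meaning at least 70% loss of cells showing the perinucleolar compartment, a nuclear body marking cancer cells; inconclusive = readout between -30 and a set limit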;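 also: plate controls were DMSO wells for no effect and camptothecin positive control wells for full effect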
#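 Read-out is percentage of cells bearing a perinucleolar compartment, from automated 20x imaging of fixed, Hoechst-stained PC3M PTB-GFP cells. Cells were seeded 4 h, then exposed 16 h to compound (23 nl of library stock) in duplicate plates.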
# * marks the source's active call; other numbers are inactive results; ? = inconclusive; . = not tested or not shown; [ ] = dose if it differs, or a comment. Unless noted, calls follow the shape of the dose curve; as a rule, active = well fitted curve in the direction sought with a large enough effect; inconclusive = small, poorly fitted or top-dose-only effect, or another doubt; inactive = no such curve, though single readings can be large; an effect the other way counts as inactive or inconclusive.
SMILES,HPGD block,ALDH1A1 block,GoLoco inh red,HTT cytoprotect,HttQ103 aggreg,PNC inhibitor
Cc1nc(NC(=O)CC(C)C)sc1-c1csc(Nc2ccc(Cl)cc2)n1,?,?,33.1%,-64.3%,?,50.2
CC1=C(C(=O)Nc2ccccc2)C(c2ccco2)C(C#N)=C(SCC(=O)Nc2cccc(C)c2C)N1 (centres undefined),?,?,0.9%,10.4%[1.9 µM],8.1%,-82.4*
O=c1c2c3c(sc2ncn1/N=C/c1ccccc1)CCCC3,0.1%,11.2µM*,-2.1%,-10.7%[10 µM],-15.0%,-15.8
C=CCOC(=O)c1[nH]c2c(c1C)C(=O)CC(c1cc(OC)c(OC)c(OC)c1)C2 (centres undefined),-2.4%,?,0.6%,6.5%[10 µM],-14.6%,-17.2
COc1ccc(NC(=O)c2cnc(C)cn2)cc1-n1cnnn1,-10.5%,4.3%,5.5%,4.7%[10 µM],14.4%,-18.7
COCCNc1nc(C)nc2c1nc(-c1ccccc1)n2CCCN1CCCCC1C (centres undefined),?,?,-2.9%,7.1%,.,.
COC(=O)c1ccc(NC(=S)NCCCn2ccnc2)cc1,.,1.7%,-5.6%,.,.,.
Cc1cccc(-c2nnc(SCC(=O)Nc3nc4c(s3)CCCC4)n2C)c1,1.7%,?,0.0%,16.4%[10 µM],9.0%,-4.1
COc1ccccc1N1CCN(C(=O)CSc2ccccc2)CC1,-12.9%,?,2.2%,-3.9%,5.7%[1.84 µM],?
CCn1nc([N+](=O)[O-])c(C(C#N)c2nc3cc(C(F)(F)F)ccc3s2)c(Cl)c1=O (centres undefined),?,0.398µM*,0.8%,28.1%,0.3%,-7.3
Cc1cnc(CNc2ccnc(-c3ccc(C(=O)N(C)C)cc3)n2)cn1,5.62µM*,-5.5%,6.2%,-10.7%,.,.
CC(C)Cn1c(C(C)C)nc([N+](=O)[O-])c1S(=O)(=O)c1ccc(F)cc1,-9.9%,-7.0%,-2.8%,-71.6%,6.9%[9.22 µM],36.7
CC(C)C(OC(=O)c1nsc(Cl)c1Cl)C(=O)NCc1ccc2c(c1)OCO2 (centres undefined),2.24µM*,-5.3%,-8.6%,8.2%,5.2%,-22.9
CCC(=O)N1CCCc2cc(S(=O)(=O)N3CCN(c4ncccn4)CC3)ccc21,-9.5%,?,4.0%,5.1%,-13.2%,-2.3
CCC/C=N/NC(=O)c1cccc(Br)c1,.,25.1µM*,9.3%,-29.3%,10.8%,.
Cc1cccc(-n2cnc3cc(C(=O)N4CCc5ccccc54)ccc32)c1,22.4µM*,?,30.0%,-17.6%[10 µM],4.8%,?
C=CCn1c(-c2cccc(Cl)c2)n[nH]c1=S,?,11.2µM*,9.0%,5.2%,6.2%,?
CC(C(=O)O)c1ccc2c(c1)Cc1cccnc1O2 (centres undefined),.,.,.,-3.3%,-1.0%,.
COC(=O)N1CCC2(CC1)CN(C(=O)Nc1cccc(C#N)c1)C2,-25.1%,-10.9%,5.4%,-14.0%,.,.
COc1cc(/C=N/NC(=O)CC2(C)OCCCO2)ccc1OCc1ccccc1,?,11.2µM*,10.3%,-3.9%[10 µM],-11.2%,-0.9
Cc1ccc(NC2=C/C(=N\S(=O)(=O)c3cccs3)c3ccccc3C2=O)c(C)c1,-11.7%,-15.3%,10.0%,-94.5%[10 µM],2.24µM*,-22.4
Cn1c(-c2cccc3ccccc23)n[nH]c1=S,-23.5%,-6.1%,0.3%,24.7%[10 µM],-9.6%,12.4
N/C(=N\OC(=O)c1ccc(Cl)cc1)c1[nH]ncc1Br,.,.,2.1%,-11.4%[10 µM],-40.6%[9.22 µM],.
COc1ccc(S(=O)(=O)N(C(C)=O)c2ccc(OC(C)=O)c3ccccc23)cc1[N+](=O)[O-],.,7.08µM*,.,-4.1%[10 µM],6.31µM*,?
Cc1ccc(-n2c(C)cc(C(=O)COc3cccnc3[N+](=O)[O-])c2C)cc1,-18.3%,?,1.8%,21.4%[1.9 µM],?,-14.1
SMILES,HPGD block,ALDH1A1 block,GoLoco inh red,HTT cytoprotect,HttQ103 aggreg,PNC inhibitor
O=C(CSc1nc2[nH]ncc2c(=O)[nH]1)N1CCCCC1,-8.7%,20µM*,-2.6%,-0.5%[10 µM],-10.9%,?
N#CCCn1c(=O)c(-c2ccc(F)cc2)nc2cnc(Oc3cccc(Cl)c3)nc21,-18.1%,?,-2.5%,3.16µM*,.,.
CCC(=O)Nc1sc2c(c1C(N)=O)CCC2,-14.1%,-16.7%,-3.5%,14.5%[10 µM],-28.3%,-100.0*
CCOC(=O)C(C)Sc1nc2c(c(=O)[nH]c(=O)n2C)n1CCc1ccccc1 (centres undefined),-14.5%,12.6µM*,6.7%,-15.0%[10 µM],?,-5.4
Cc1cc(C)c(S(=O)(=O)Nc2cc(SCC(=O)O)c(O)c3ccccc23)cc1C,1.12µM*,?,-1.7%,-18.4%[10 µM],-6.1%,?
Cc1cc(C)c(NC(=O)CSc2ccc(-c3cccnc3)nn2)c(C)c1,.,?,-5.9%,26.2%,-7.1%,.
[O-]/C(=C(\C(=S)Nc1ccc(SC(F)F)cc1)[n+]1ccccc1)c1cc(Cl)ccc1Cl,.,?,10.9%,-1.0%,?,.
CC(C)OC(=O)n1c(=S)oc2ccccc21,?,7.08µM*,-7.9%,7.5%,5.3%[9.22 µM],-3.7
CCCCC1(C)OC(=O)C(=Cc2ccc(-c3ccc(Cl)c(C(=O)O)c3)o2)C(=O)O1 (centres undefined),.,.,-0.2%,7.8%[10 µM],-6.0%[9.22 µM],.
CC(Oc1ccc(Cl)cc1Cl)C(=O)N/N=C1\CCCc2ccccc21 (centres undefined),-24.8%,-6.9%,0.9%,18.7%,-1.9%,-12.7
CCN(CC)S(=O)(=O)c1ccc(N2CCCC2)c(NC(=O)c2ccccc2OC)c1,.,.,8.3%,-2.9%[10 µM],-5.3%[9.22 µM],.
O=[N+]([O-])c1ccc2nc(NCCCO)nc(-c3ccccc3)c2c1,14.1µM*,1.1%,2.1%,-37.0%[10 µM],29.7%,27.9
CC(=O)c1cccc(-n2nnnc2SCC(=O)Nc2ccccc2N2CCCCC2)c1,-14.1%,1.8%,4.4%,7.1%,-7.2%,-105.7*
CN1CCN(C(=O)CCCOc2ccc(Cl)cc2Cl)CC1,20µM*,?,14.2%,-65.7%,2.3%,-13.1
CCN(CC)c1ccc(/C=N/NC(=O)c2cnccn2)cc1,.,22.4µM*,-12.5%,-152.1%,17.3%,.
Cn1c(=O)c2c(nc(-n3ccnc3)n2Cc2ccccc2)n(C)c1=O,-14.1%,10µM*,-7.5%,-15.7%,-17.3%,-9.1
O=[N+]([O-])c1ccc(N/N=C/c2ccc(O)c(O)c2O)c(S(=O)(=O)N2CCOCC2)c1,.,3.55µM*,87.5%,-32.1%,-15.4%,.
Cc1cccc2cc(CN(Cc3ccco3)C(c3nnnn3CCc3ccccc3)C(C)C)c(=O)[nH]c12 (centres undefined),?,31.6µM*,1.4%,-16.8%[10 µM],1.2%[9.22 µM],-99.3*
COC1=C/C(=C/c2c(N)n3c(nc2=O)sc2cc(S(C)(=O)=O)ccc23)C=CC1=O,.,.,-16.0%,7.4%[10 µM],15.4%[9.22 µM],.
C=CCN(c1ccc(C(=O)Nc2ccc(C)c(C)c2)cc1)S(C)(=O)=O,-2.9%,1.0%,6.2%,17.8%[10 µM],-6.4%,-23.8
